Screening data from PubChem.
Only some compounds are listed: those with a hit (about 5.3% of all), similar ones and a draw of the others.
Vaccinia mCherry: vaccinia inhibition (mCherry reporter); Vaccinia virus mCherry reporter infection, fluorescence; Potency, µM (top dose mostly 36.5 µM), for the others: at the highest dose activity change, negative = inhibition, hits mostly inhibitors; hit rate 0.63% among 310,000; calls by dose curve; tested in A549 cells; also: nearly all actives have a fitted effect of over 35% in size
HCV inh: blocks hepatitis C virus; AID 651820; Huh7.5.1 HCVcc-Cre infection, luciferase reporter, 44 h; hit rate 3.4% among 340,000; Potency, µM (top dose mostly 41.8 µM), without a hit: top-dose activity change, negative = inhibition, usual class: inhibitors; active = well fitted inhibition curve with a large enough effect; inconclusive = small, poorly fitted or top-dose-only effect, or another doubt; inactive = no such curve, though single readings can be large or run the other way
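Seed cells (1,000/well) for 4 h; treat with compound and infect with HCVcc-Cre, moi about 0.5. Incubate 44 h, then detect luciferase activity.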
FMDV antiviral: foot and mouth disease virus antiviral activity. FMDV antiviral cell-based qHTS. Potency, µM (highest dose often 57.9 µM), without a hit: top-dose activity change, negative = inhibition, actives largely listed as inhibitors. hit rate 1.2% among 410,000. AID 1159524; calls by dose curve; tested in HEK293T cells; also: read-out not given here; nearly all actives have a fitted effect of over 45% in size
Marburg entry inh: blocks Marburg virus binding to or entry into cells | Marburg virus pseudotyped entry inhibition, cell reporter | AID 540276 | hit rate 1.8% among 300,000 | Potency, µM (doses to about 37.8 µM), inactives show at the top dose activity change, negative = inhibition, most hits filed as inhibitors; calls by dose curve; tested in HEK293 cells
VACV Venus inh: vaccinia inhibition (Venus reporter) | Potency, µM (highest dose often 36.5 µM), for inactives: at the top dose activity change, negative = inhibition, usual class: inhibitors | hit rate 0.46% among 330,000 | AID 720580 | Vaccinia virus Venus reporter expression, fluorescence; calls by dose curve; tested in A549 cells; also: nearly all actives have a fitted effect of over 30% in size
LASV entry inh: inhibitors of Lassa virus binding or cell entry. Potency, µM (series often up to 37.9 µM), for inactives: at the top dose activity change, negative = inhibition, most hits filed as inhibitors. Lassa virus pseudotype entry inhibition, cell reporter. hit rate 1.2% among 300,000; calls by dose curve; tested in HEK293 cells; also: nearly all actives have a fitted effect of over 50% in size
Active calls of the source: *; i = inactive; ? = inconclusive; . = no result given; [ ] = another dose, or the depositor's remark. % is scaled to controls: 0 for no effect and ±100 for the full control effect; potency is read from the fitted curve at half-maximal effect.

SMILES	Vaccinia mCherry	HCV inh	FMDV antiviral	Marburg entry inh	VACV Venus inh	LASV entry inh
COCCNC(=O)c1c(N)n(-c2ccccc2)c2nc3ccccc3nc12	-21%	?	.	-30%	-17%	-6%
CCNc1ncc2nc(-c3ccc(Cl)cc3)c(=O)n(Cc3cccc(OC)c3)c2n1	.	.	6%	.	.	.
CCN(CC)C(=O)c1sc(NC(=O)C(Sc2ccccc2)c2ccccc2)c(C(=O)OC(C)C)c1C (centres undefined)	.	10µM*	0%	?	?	?
COc1ccc(C(=O)Nc2ccc(C(=O)O)cc2NC(=O)c2ccc(OC)cc2)cc1	.	19%	-19%	.	.	.
N=c1cc(C2(O)CCCCC2)n2c(nc3ccccc32)s1	.	-5%	-23%	5.8µM*	.	10µM*
CC(C)(C)NC(=O)NC(=O)COC(=O)c1cccc(NS(=O)(=O)c2ccc(F)c(F)c2)c1	i	1%	-19%	?	-27%	10µM*
Cc1cc(C(=O)NCc2nc(-c3ccccc3NC(=O)C3CCCO3)oc2C)nc(C)n1 (centres undefined)	-17%	.	-3%	.	-21%	.
CCOC(=O)c1cc(-c2ccncc2)nc2c1c(C)nn2-c1ccccn1	-25%	7.9µM*	?	?	?	?
COC(=O)C=C1CCC2C3CCC4=CC(=O)C(Br)CC4(C)C3C(=O)CC12C (centres undefined)	-5%	?	?	11µM*	-12%	?
C[C@@H]1CN(Cc2ccc3c(c2)CN(Cc2cccn2-c2ccccn2)CCO3)C[C@H](C)O1	-9%	.	-8%	.	5%	.
NC(=O)c1ccccc1NC(=O)/C=C/C(=O)O	-3%	18%	15%	10%[46.1 µM]	6%	-4%
COc1cc(N(C)C)c(OC)cc1/C=C1\C=Cc2ccccc21	-15%	.	.	.	-5%	.
CCN1C(=O)[C@@H]2[C@H]3[C@H](O)[C@H](O)CC(=NOC[C@@H](C)[C@H](OCc4ccccc4)C(C)C)[C@@H]3CC[C@H]2C1=O	.	.	.	1%[14.2 µM]	.	13%[14.3 µM]
Cc1cc(Cl)ccc1OC(C)C(=O)Nc1ccc(S(=O)(=O)N2CCOCC2)cc1 (centres undefined)	i	11µM*	-16%	-16%[46.1 µM]	-5%	?
COC(=O)C1N2C(=O)N(C)[C@H](C(=O)OC)[C@H]2SC1(C)C (some centres undefined)	i	.	.	.	-7%	.
N#Cc1cc(C(=O)c2ccccc2OCC(=O)Nc2ccccc2Cl)cn(C2CCCCC2)c1=O	i	?	0%	?	-12%	?
CCOC(=O)c1c(C)[nH]c(C)c1S(=O)(=O)N1CCCC(C(=O)NCc2cccc(C)c2)C1 (centres undefined)	-9%	.	18%	.	-1%	11%[46.1 µM]
O=C(CC1C[C@H](C(=O)N2CCOCC2)[C@@]2(CCC3CCCC3)c3[nH]c4ccccc4c3CCN2C1=O)NCc1cccc(C(F)(F)F)c1 (some centres undefined)	10µM*	-16%[8.37 µM]	-34%	.	10µM*	.
COC(=O)CC1Oc2ccccc2-n2cc(-c3ccc(F)cc3)nc21 (centres undefined)	-12%	.	-9%	0%[46.1 µM]	-6%	?
Cc1occc1C(=O)Nc1cccc(-c2nc(CNC(=O)c3ccc4ccccc4n3)c(C)o2)c1	-3%	.	-8%	.	-21%	.
Cc1cc(C)n2nc(-c3sccc3-n3c(C)ccc3C)cc2n1	.	8.9µM*	10%	-21%	?	-6%
O=P(Oc1ccccc1)(Oc1ccccc1)N1CCN(c2ccc(F)cc2)CC1	-22%	-25%	-25%	10µM*	-17%	?
CC1CCCN(c2nc(-c3cccnc3)nc3scc(-c4ccccc4)c23)C1 (centres undefined)	-9%	?	-10%	-14%	-14%	?
NS(=O)(=O)c1ccc(N=Nc2c(O)[nH]c3ccc(C(=O)NCCc4cnc[nH]4)cc23)cc1	.	.	.	.	.	5µM*
O=C(Nc1nc2ccc(F)cc2s1)c1ccc([N+](=O)[O-])o1	?	.	-5%	.	10µM*	.
SMILES	Vaccinia mCherry	HCV inh	FMDV antiviral	Marburg entry inh	VACV Venus inh	LASV entry inh
CC[C@@H]1[C@H]2CCCC(=O)N3CC[C@@H](C[C@@H]1OC(=O)Nc1ccc4c(c1)OCO4)[C@@H]23	i	.	.	.	-29%	.
CCc1ccc(NC(=O)C(Cc2ccccc2)NS(=O)(=O)c2ccc3c(c2)CCN3C(C)=O)cc1 (centres undefined)	-17%	.	1%	-10%[46.1 µM]	-17%	-5%[46.1 µM]
Cc1cccc(OCC(=O)Nc2cc(-c3nc4cc(Cl)ccc4o3)ccc2C)c1	-13%	.	.	.	?	.
COc1ccc(CC2=CC(=O)c3ccccc3C2=O)cc1	.	22µM*	?	.	.	.
CCN(CC)CCNC(=O)C1=C(OC)CC(N)=C(Cl)C1	.	.	.	14%	.	.
COc1ccc2nc(-c3ccccc3)[nH]c(=O)c2c1	i	2.8µM*	37%	.	-12%	.
COC(=O)c1nc(NC(=O)c2ccccc2Br)n[nH]1	i	5%	20µM*	-14%[46.1 µM]	-14%	-2%[46.1 µM]
CCN(CC)CCOC(=O)c1ccc(N/C=C(/C#N)c2nc(-c3ccc(OC)cc3)cs2)cc1	i	?	-6%	4µM*	-5%	18%
Cc1ccc2c(C(=O)CNC3=NCCS3)c(C)[nH]c2c1	-12%	.	.	.	?	.
CCN(CC)c1ccc2nc3ccc(N)cc3[n+](-c3ccccc3)c2c1	i	5µM*	?	?	i	8.9µM*
O=S(=O)(c1cc(F)ccc1F)N1CCN(c2ncnc3ccccc23)CC1	.	3.2µM*	10µM*	.	.	.
CCOC(=O)c1c(NC(=O)CN2CCN(C(=O)c3ccco3)CC2)sc(C)c1C	?	.	-25%	?	?	11µM*
CCCCN(CCCC)S(=O)(=O)c1ccc(NS(=O)(=O)c2ccc(NC(C)=O)cc2)cc1	-14%	16%	7%	-4%	-13%	4%
CCn1nc(C)cc1C(=O)NCC1CCC2(CCN(Cc3ccccc3F)CC2)O1 (centres undefined)	-14%	.	0%	.	-14%	.
Cc1nc(-n2[nH]c3c(c2=O)CCCC3)[nH]c(=O)c1Cc1ccccc1	.	7.1µM*	?	?	.	?
C=CCOc1ccc(/C=N\NC(N)=S)cc1	.	-10%	30%	.	.	.
Cc1cccc(OCCSCc2nc3ccccc3[nH]2)c1	.	6.3µM*	?	?	-18%	?
COc1cc(OC)c(NC(=O)CC2SC(N)=NC2=O)cc1Cl (centres undefined)	i	.	-2%	.	2%	.
N#CN=c1snc(-c2ccccc2)n1-c1ccc(Cl)cc1	5.6µM*	.	.	.	3.5µM*	.
O=C(COc1ccc(Cl)cc1)N(Cc1ccco1)c1ccccn1	-14%	.	32%	2%[46.1 µM]	-2%	5%[46.1 µM]
O=c1/c(=C\c2ccccn2)sc2n1CN(c1ccccc1)CN=2	.	.	.	14%	.	.
